Consider 20 compounds from PubChem BioAssay (NCATS).

SMILES strings stand for the structures. Results filed as inconclusive are left out. Calls of active or inactive are those of the source. Calls come from the whole dose curve; as a rule, active = well fitted curve in the direction sought with a large enough effect; inconclusive = small, poorly fitted or top-dose-only effect, or another doubt; inactive = no such curve, though single readings can be large; an effect the other way counts as inactive or inconclusive.

Experiment [1] in a line: qHTS of pediatric cancer cell lines to identify multiple opportunities for drug repurposing: Primary screen for NB1643 cells (AID 1347099). Note: nearly all actives have a fitted effect of over 50% in size. Note: potency is the fitted concentration of half-maximal effect. Summed up: (§1)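 Viability was measured as metabolically active cells after 48 hours of treatment, read by CellTiter-Glo luminescence. Compounds were tested at multiple final concentrations, giving concentration-response curves.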
Background: qHTS replaces the single test concentration by a dilution series.

Experiment [2] can be described thus: qHTS of pediatric cancer cell lines to identify multiple opportunities for drug repurposing: Primary screen for LAN-5 cells (AID 1347100). Note: potency is the fitted concentration of half-maximal effect. In outline:
(§2)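 Cells (500-1,000/well) in growth media were settled 5 h at 37 degrees C, then given compounds for 48 h. Viability was read as CellTiter-Glo luminescence. Primary runs used MIPE at 11 points (0.78 nM-46 µM) and NPC at 8 points (0.59 nM-46 µM); follow-ups used 11 points.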

The nature of experiment [3]: qHTS of pediatric cancer cell lines to identify multiple opportunities for drug repurposing: Primary screen for Rh18 cells (AID 1347102). Note: nearly all actives have a fitted effect of over 65% in size. Summed up: as §2
Experiment [4] in a line: qHTS of pediatric cancer cell lines to identify multiple opportunities for drug repurposing: Primary screen for MG 63 (6-TG R) cells (AID 1347105). Note: nearly all actives have a fitted effect of over 50% in size. Note: potency is the fitted concentration of half-maximal effect. Summed up:
as §1

The nature of experiment [5]: qHTS of pediatric cancer cell lines to identify multiple opportunities for drug repurposing: Primary screen for control Hh wild type fibroblast cells (AID 1347106).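 Note: series mostly up to about 46 µM; a drop in luminescence marks cytotoxicity and a rise apparent proliferation; nearly all actives have a fitted effect of over 55% in size.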 In outline: as §2
Experiment [6] is described as follows: qHTS of pediatric cancer cell lines to identify multiple opportunities for drug repurposing: Primary screen for RD cells (AID 1347104). Note: nearly all actives have a fitted effect of over 55% in size. Note: potency is the fitted concentration of half-maximal effect. Summed up: as §1
Experiment [7] can be described thus: qHTS of pediatric cancer cell lines to identify multiple opportunities for drug repurposing: Primary screen for Rh30 cells (AID 1347107). Note: series mostly up to about 46 µM; nearly all actives have a fitted effect of over 75% in size. In outline:
as §2

A short description of experiment [8]: qHTS of pediatric cancer cell lines to identify multiple opportunities for drug repurposing: Primary screen for Rh41 cells (AID 1347108). Note: nearly all actives have a fitted effect of over 70% in size. Note: potency is the fitted concentration of half-maximal effect. In outline: as §1
A short description of experiment [9]: qHTS of pediatric cancer cell lines to identify multiple opportunities for drug repurposing: Primary screen for OHS-50 cells (AID 1347103). Note: nearly all actives have a fitted effect of over 40% in size. Note: potency is the fitted concentration of half-maximal effect. In outline: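 Cells (500-1,000/well) rested 5 h, then received compounds for 48 h; metabolically active cells were measured by CellTiter-Glo luminescence. Final concentrations spanned up to 46 µM (MIPE, 11-point) or 0.59 nM-46 µM (NPC, 8-point) in primary screens, 11-point in follow-ups.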

On to `CCCCC(C=O)NC(=O)C(CC(C)C)NC(=O)OCc1ccccc1` (centres undefined), for which the Potency in [1] is 26.4 µM (active). Further, the Potency result in [2], in [3], in experiment [4] and in [5] was “inactive” throughout.
As to `CCOC(=O)[C@@H](N)CCC(=O)N[C@@H](CSCc1ccccc1)C(=O)N[C@@H](C(=O)OCC)c1ccccc1`, the Potency entry in experiment [1], in experiment [2], in [3], in experiment [6], in experiment [4] and in experiment [5] was “inactive” in each case. In addition, the Potency result in experiment [7] and in experiment [8] was “inactive” each time.
For the compound `Cc1nc2c([nH]1)CCN(C(=O)c1ccc(NC(=O)c3ccccc3-c3ccccc3)cc1)c1ccccc1-2`, the Potency entry in experiment [1], in experiment [2], in [3], in experiment [6], in experiment [4] and in experiment [5] was “inactive” throughout. For the same compound, the Potency result in experiment [7] and in experiment [8] was “inactive” throughout.
As to `COC(=O)[C@H](c1ccccc1Cl)N1CCc2sccc2C1`, the Potency in experiment [1] is 20.9 µM (active). Besides, the Potency result in [2], in experiment [3], in experiment [4], in experiment [5], in experiment [7] and in experiment [8] was “inactive” in each case.
As for `Cc1cc(NC(=O)Nc2ccc(N(C)C)cc2)c2cc(F)cc(F)c2n1`, the Potency entry in [1], in experiment [2], in experiment [6], in experiment [4], in experiment [5] and in experiment [7] was “inactive” in each case. For the same compound, the Potency result in [8] was “inactive”.
In the case of `CC1CCN(c2cc(N3CCN(C)CC3)ccc2NC(=O)c2cc(C#N)c[nH]2)CC1`, the Potency entry in experiment [1], in experiment [2], in experiment [3], in experiment [4], in experiment [5] and in experiment [7] was “inactive” throughout.
In the case of `Oc1cc(O)cc(C=Cc2ccc(O)c(O)c2)c1`, the Potency in experiment [1] is 20.9 µM (active); in experiment [2], 13.2 µM (active); in experiment [9], 19.3 µM (active). Also, the Potency result in experiment [5] is “inactive”.
On to `C[C@@H]1O[C@@H](O[C@H]2CC[C@@]3(C)[C@H](CC[C@@H]4[C@H]3C[C@@H](O)[C@]3(C)[C@@H](C5=CC(=O)OC5)CC[C@]43O)C2)C[C@H](O)[C@@H]1O[C@H]1C[C@H](O)[C@H](O[C@H]2C[C@H](O)[C@@H](O)[C@@H](C)O2)[C@H](C)O1` (stereo in doubt), for which the Potency is 0.429 µM (active) in experiment [1]; 0.241 µM (active) in [2]; 0.14 µM (active) in experiment [9]; 0.0679 µM (active) in [4]; 0.171 µM (active) in experiment [8].
As for `Cc1cc(CS(=O)(=O)c2ccccc2)cc(OCc2ccc(CN3CCC[C@H]3CO)cc2)c1`, the Potency in [1] was 14.8 µM (active); in experiment [6], 5.9 µM (active); in [8], 11.8 µM (active). For the same compound, the Potency entry in experiment [2] and in [5] was “inactive” throughout.
Regarding `O=C(O)CCNc1cc(N2CCc3ccccc3CC2)nc(-c2ccccn2)n1`, the Potency in [1] was 11.8 µM (active). In addition, the Potency result in [2], in experiment [9], in experiment [6], in experiment [4], in experiment [5] and in experiment [7] was “inactive” in each case.
With `COc1nccc(-c2c(-c3ccc(F)cc3)ncn2C2CCNCC2)n1`, the Potency result in [1], in experiment [2], in experiment [3], in experiment [4], in experiment [5] and in [8] was “inactive” in each case.
With `Cc1c(-c2cccc3c(CCCOc4cccc5ccccc45)c(C(=O)O)n(Cc4cccnc4)c23)c(COc2ccc(N3CCN([S+](=O)([O-])N(C)C)CC3)cc2)nn1C`, the Potency in [1] was 23.5 µM (active); in experiment [2] it was 20.9 µM (active); in experiment [6], 33.2 µM (active); in [4], 23.5 µM (active). Further, the Potency entry in [5] was “inactive”.
Consider `O=C(O)C1=NC(C(=O)O)CC(C=CN2c3cc(O)c(OC4OC(CO)C(O)C(O)C4O)cc3CC2C(=O)O)=C1` (centres undefined), for which the Potency entry in experiment [1], in experiment [2], in experiment [9], in experiment [4] and in [5] was “inactive” in each case.
For `O=C1NC(=O)C(c2cnc3ccccn23)=C1c1cn2c3c(cccc13)CN(C(=O)N1CCOCC1)CC2`, the Potency was 20.9 µM (active) in experiment [1], 2.96 µM (active) in [2] and 0.469 µM (active) in [4]. For the same compound, the Potency entry in [5] is “inactive”.
Take `CCC(=O)NCC[C@@H]1CCc2ccc3c(c21)CCO3`: the Potency result in experiment [1], in experiment [2], in experiment [3], in experiment [4], in experiment [5] and in [7] was “inactive” each time.
Take `N#Cc1c(N(CC(=O)O)CC(=O)O)sc(C(=O)O)c1CC(=O)O`: the Potency entry in [1], in [2], in experiment [9], in [6], in experiment [4] and in [7] was “inactive” each time. Further, in experiment [8], the Potency result was “inactive”.
Regarding `CC(C)[C@H](O)C(=O)N[C@@H](C)C(=O)N[C@@H]1C(=O)N(C)CCc2ccccc21`, the Potency in [1] is 20.9 µM (active). For the same compound, the Potency entry in [2], in [3], in experiment [5] and in experiment [8] was “inactive” throughout.
In the case of `Cn1cnc(-c2cc3nccc(Oc4ccc(NC(=S)NC(=O)Cc5ccccc5)cc4F)c3s2)c1`, the Potency was 16.6 µM (active) in [1], 16.6 µM (active) in experiment [2] and 34.3 µM (active) in [9]. In addition, the Potency entry in experiment [5] is “inactive”.
With `CCCCOCCOc1nc(-c2ccc(C(=O)O)c(F)c2)sc1C`, the Potency result in [1], in experiment [2], in [6] and in experiment [5] was “inactive” in each case. In experiment [9], the Potency was 0.485 µM (active).
`O=C1C(c2c(O)[nH]c3ccccc23)=Nc2ccccc21`: the Potency entry in [1], in [2], in experiment [3], in experiment [9] and in [8] was “inactive” in each case.
